In the supplement of paper PMC11417369:
Whole data set: some 25,000 sequences, median “ln(normalized median fluorescence intensity)” near 9.3, cut for the highest 2% near 10. The full list was thinned out, with the highest values kept by preference.

system: PF3D7_0420300 AP2 domain 1 (GST-tagged); assay: gcPBM binding intensity (ln(normalized median fluorescence intensity)); higher = stronger DNA binding
Outline: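 Each value is the highest Masliner-normalised natural-log median intensity across replicate spots of either orientation of a probe. The probes were primer-extended double-stranded 36-bp intergenic genomic sequences on an Agilent 4 × 180k array, alongside negative controls, exposed for 1 h to GST-tagged P. falciparum DNA-binding domains expressed in E. coli. Bound protein was picked up with Alexa488 anti-GST antibody and scanned at 488 nm.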

Sequence	gcPBM binding intensity (ln)
ATTAAAAGGGGGTTTACATGTGTGTGTGTAATATGG [TGCATGCA_negctrl_site293]	10.2
ATAAATATTAAAAGTACACACAGATACACTAATTAT [CACACA_site1808]	9.75
CACCCACTAATAAACACACACATATATATATATATA [CACACA_site389]	9.62
CATATAAATATATATACACACACACCGTAATACATA [CACACA_site9158]	10.2
AAAAAAAAGAAACACACACACATACACATAAATATA [CACACA_site3807]	10.1
AATATACATAACAAGGTGCAAAAAATATTGTTCATA [GTGCAC_site9499]	9.5
AAATATAAACGGCACACACACAAAAAAAGAAAAAAA [CACACA_site649]	10.2
CCCACTAAAAAACACACACACACACCCATATATATA [CACACA_site6140]	10.2
ATAATATATAAACACACACACATATATAAATACATT [CACACA_site4466]	10.1
AGTATAAAAATAAGCACACACACAAATATATATTTA [CACACA_site923]	10.2
TTCTTCAAGGAAAACACATGCGCATTTTCACCAATT [TGCATGCA_site11]	9.15
TATAGATACATATACACACACACACCGACATATATA [CACACA_site9138]	10.3
ATAGACAGCGCACAAACACACAAACACGCACGCACA [CACACA_site6349]	9.6
TTTTTTTTTGTTTACACACACAAAATATTATATGTA [CACACA_site2470]	9.66
AATAAATATAAAAATGCACACACACTAATAAAAAAA [CACACA_site8201]	10.2
TATAAGAGAATATATACACACAAAAATATATACAGT [CACACA_site1668]	9.89
TTTCTATTTCCTTCACATCTTTTCATCTTTTTTTTT [CACACA_negctrl_site1110]	9.71
ATCGTAGTATAATATGAACACACACCCACCCACAAA [CACACA_site8616]	10.2
CACACCCACAGACACACACACACATATATAATATAT [CACACA_site594]	10.2
CAAAAAAACAAACACACACACACACCGATATATATA [CACACA_site9218]	10.2

Sequence	gcPBM binding intensity (ln)
TAAAAAAGAAAATATATACACACCAAAAAAAAAAAA [CACACA_site3146]	9.66
AGAAAAAAAAAACACACACACACACCCTCAATATAA [CACACA_site39]	10.1
TTTTTTATTTTAATGTATTATTTTTATGTAATATAT [GTGCAC_negctrl_site391]	9.23
CACGCATACGGACACACACACACACCGATATATATA [CACACA_site4521]	10.3
AAAAAAAAAAAACACACACACACACTAATACATACA [CACACA_site8135]	10.1
CGCACACGCAGACACACACACACATATAAATAAATA [CACACA_site7101]	9.86
GGATATAACAAACACACACACACATATATATATATT [CACACA_site4141]	10.2
TTGATTTATATTTAATGTACATTTTTACAGAAAATT [XGTACX_site2747]	8.93
CAACATTTGAAACACACACACATACAAACAAACAAA [CACACA_site3306]	10.2
CTGTCTGCAGATATGGTGCATTTGTAAGATCTTACA [GTGCAC_site9870]	9.13
TATTCCCCCAAACACACACACACACCCACATACCAC [CACACA_site2304]	10.3
ATATATATATATATATGTACACATATATATACTCAC [XGTACX_site8043]	9.37
TATATATATATATATACACACACACCCATATATATA [CACACA_site8812]	9.94
AAAATTTTTAGTTATACACACAACATAGAAAATATT [CACACA_site328]	9.47
TTATTAATTATATATAGTACACATTTCACAGATGGG [XGTACX_site2349]	9.2
CATGCAAAAAATTCCACACACACACCCACATATAAA [CACACA_site1229]	9.92
AATGTGTAGACACGCACACACAAAAAAATATTTATA [CACACA_site7384]	9.6
CAACAAAATAAACACACACACACAAACACAAAAAAA [CACACA_site5806]	10.3
AAAATACATGGACACACACACACACCGATATATATA [CACACA_site5885]	10.3
ACATATACAAAACACACACACAACGTTTTAATAAAT [CACACA_site1979]	10.1

Sequence	gcPBM binding intensity (ln)
TTTTTTTTTTTTTTTGCACACACCATATTTATAGAA [CACACA_site3310]	9.46
AGAGTATATAAAGTAACACACAATAAAATAAAATAA [CACACA_site2328]	9.82
ATATATATATATGTATGTACATATTTTTTTTAACAC [XGTACX_site8475]	9.24
AAAAAAAAAACAAATGCATGTAATATAAGAATTACA [TGCATGCA_site908]	9.27
GTATCAAAAGAATACACACACACATACATATATATA [CACACA_site3796]	10.2
ATTGGGTTCATCAGCACACACAACATCATGTAATAA [CACACA_site5093]	9.5
TACCTATAAAAGTACACACACACACGGATATAAATA [CACACA_site6569]	10.3
TTTCCTTTTTTAATATGTACACATATTATTATATCT [XGTACX_site3079]	9.45
TATTTTAATCGTAAGTGTACTCTTTTAAGTATATGT [XGTACX_site8591]	9.2
AATACAATTTATAACACACACACAATAATACATATA [CACACA_site1252]	10.2
TGTGCCCAAAATTATGCACACACCTAAAATTAATTT [CACACA_site2914]	9.42
TATAAACACCCATATAAACACACATATAAACCAACA [CACACA_site8790]	9.79
TACCCACTAAAATACACACACACACCCACATATATA [CACACA_site6141]	10.2
TGTTACATAAAATGCACACTTTCAAATATGCTAATA [CACACA_site2925]	9.05
TATATACCTATATACACACACATATATAAATAAATA [CACACA_site7341]	9.86
AAAAAAAAAAGACACACACACAAATACAAATACATA [CACACA_site6334]	10
TCTTTTTTTACTTTCTTTTTTTTTTTTTTTTTTTTT [XGTACX_negctrl_site610]	9.11
ATAATTACAAAATAAACACACATATAGATTTATATG [CACACA_site6343]	9.6
ATTTTTTTATAAAATTTTTTATATATTAAATATTAT [CACACA_negctrl_site135]	9.04
ATTATTACTATATGTGTACACATCAACTGGTTTGAT [CACACA_site5563]	9.39
